Experimental data published in PubChem BioAssay AID1159506 (National Center for Advancing Translational Sciences (NCATS), 2015).
The full ranking holds about 59,000 sequences; the median of the read-out is about -0.00055, and the lowest 2% start at about -2. Shown is part of a subset that was picked to be rich in the lowest values.

test: Identification of proteins required for the processing of the EWS-FLI1 nascent transcript; conditions: TC32 Ewing sarcoma NR0B1-luc vs CMV-luc (EWS-FLI1 target promoter against control promoter), 48 h; screened at 20 nM (by protocol);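 further: robust z of luciferase light less the median z of siRNAs with the same seed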
Procedure, shortened: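 Readout: OneGlo luminescence, 48 h post-transfection, TC32-NR0B1-luc vs TC32-CMV-luc in parallel. siRNA 20 nM final, RNAiMax lipid, 600 cells/well; z-score-MAD transformed, then seed-adjusted.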

Sequence | seed-corrected z-score
AAUGCUUUUAAUGCUCUUC against CARHSP1 | -0.968
UAGGUAACCAUAGUACUCA against ISY1 | -2.1
ACCGUUACAUAUUCUAUCC against SUPT6H | -4.84
UUCUUGAUCAUCAUUCACC against SLC7A6OS | 0.569
UUUGCUACAGAAUUGCUUG against ANAPC16 | -1.17
UUCGGGUCCACUGAUUUCC against CHMP4B | -1.35
UUGAUAUAAACUCUGACAC against PDE4D | 0.567
UUAAUGAUAAACACGUCUU against LMX1A | -0.388
AUCCAGUUAAUUCCAGAUG against NUDT1 | -3.9
UCCUUUAGAACUCUCGAUC against WIPF3 | 0.233
UCCAGUUUUCGGAUCUUCC against MRPL40 | -2.5
UGACAUUCCAAGGUUGUAG against TAS2R60 | 0.323
UUACUAAAGACUGACAACC against ZNF208 | -0.0968
UAAACUGCACUUUCCACGG against C12orf49 | -2.69
UUCGAUGAACUUCUUUUGC against BROX | 1.04
UUUUAUAGAGGGAUAUUCG against NPC2 | 1.05
AGUGAUGAAAGCAAAGUAG against KCNK16 | 0.908
UUUGGUUUGGAAAAGGUAC against KMT5A | 0.072
UUAGCGGACGGAGGAAUUG against IDH3G | 0.0869
UUUUCGUGAUGCUUGGUCC against NDEL1 | 1.78
AAGCUUCUUAACUUCAUUC against RPL14P1 | -3.84
AACCAGUUAGAUUAUACGC against ATRNL1 | -0.225
AUAGUGUCGAUAAAAACCU against CHRNA1 | 0.527

Sequence | seed-corrected z-score
ACAGGAGCCACCCUAAAAG against WDR86 | 0.75
UUUCCCAUCAGGGUUAAGC against OR2A12 | -0.365
UAAUGACAUAUCGACAUUU against MIDN | -0.523
AUCUUUGUUGCGGAGACUG against OR2T34 | -0.514
UUGAGGAUACAGCACAGCC against SERPINI1 | -0.491
UAGGUAAUAAUUCACAAUG against CCL19 | -0.226
UUCUCGUUGAUCUUUUUGG against CPXCR1 | -0.131
UCCCGGUCUGCAUUCUUCC against PHKA1P1 | -0.749
AAGUUGCCAAGAACAUGCU against LINC01168 | -3.59
UCUCUCAUCAAUAUGCUCU against MTHFD2 | 0.352
UUCCUUCCUACUCAGGGUC against S100A5 | -2.25
UUCGUUAGUUGUUCUAGGC against RB1CC1 | -2.96
UUAAGUUGAUCUGUACUGC against FAM117B | -0.0872
UCUGCUUUGCAAAUAGCCG against SRD5A1 | -3.07
ACGGCCUCCACUAUGUUUC against RPS26P31 | 0.368
UGUCAGUAUAGCACAGAUC against EFTUD2 | -2.05
UAUGUCUUUCAGACUGACC against RPTN | -1
UAGAAUAAAAUACCGAAUG against SNRPD1 | -1.88
UAUUUGUUUCACCUCACUG against DNAJC8 | 1.25
UUCAUCAUCGAGGUCAUCC against DPF2 | -3.12
UCCGCUUUAACCCUGCUUC against PRDM2 | -0.723
UCUUGGUCAGGUUUCCUCG against MUSTN1 | -0.107
UCAUAGUCGAUCACCACUG against COL23A1 | -0.458

Sequence | seed-corrected z-score
UACAGUCAAAGCUCCGUUC against GFI1 | 1.42
UCGCGGAUCAGAAAGGUGC against SOCS3 | -1.04
UCUGCUCCAAUAAUCCGGC against ANKS6 | 0.347
AUAAUCACACUGUCAACUG against ACAA2 | -0.323
UUCCCAUUGAUACUCAUGG against LECT1 | -0.035
UCUACAAGUAAUGAAGGCC against ZFP62 | 0.853
UUGGAUUGGCGCUAUGUUC against ANKRD20A18P | -0.888
UCUCUUAUGCAGCUUGUGG against SPTBN4 | 0.43
UAUCUUGACCAAAUAAACC against MPC2 | 0.235
UUCAAUUCUACUGAUCAUC against CSNK1A1 | 0.146
AGAUAGUACACUCAUAUGG against ZNF791 | -2.77
AGUUCACUAAGUCAAUAGC against TMEM44 | -1.14
AAACUCAUCACUCCAGUAC against PARP12 | 0.00618
AUAGCCUCCAGUCCAAUUG against TM2D3 | -2.03
AAGGGUAUUGGGAUUGAGC against MAP3K13 | 0.023
UUCUGGAUGUGGUAGGGCC against ACSBG1 | 0.963
UAUUACUCAGCAGCUUUGC against TIPIN | -0.378
UGUUGGAUAAGGUUAGAAC against ZNF34 | 0.0223
UUCUCCUUCACAUACCGGC against CLK3 | 0.176
UGUUGAUAAGUUACCAUCC against GPCPD1 | 0.968
GAUGGAGGUGCCAUGGUUG against ZSWIM3 | -0.304
AAUGUAUCUAAGCAACUUC against DDIAS | -0.473
UUAGGUGCGCGGCUAACUG against COL9A3 | -2.65

Sequence | seed-corrected z-score
UAUGCGCAGAUGUUACUCG against PAICS | 0.0926
AAAGAUAUCAGGCACCCAG against GABRR3 | 0.633
UGACUUGGCACAGUAUAUC against FAM83A | -0.413
GGAUUUGCAGCGCAAAGCC against LYPD1 | -0.365
UGAUCUACCUGCUUGUGCC against USP17L9P | -0.147
UGCGAAUCUGCUAGGAUGC against GLTSCR1L | 0.0332
UUAUUUAUUCCGUUCAUAU against UBE2V2 | -3.25
UCAUGAACCCGAGCUCGAG against CD37 | -0.195
UUUAUGGGCUCUUUUGACG against ENPP5 | -0.349
UACAUCUAAUUCACAGUUC against F9 | 0.676
UUGAGUGCAACUUCAAGUC against OPTN | 2.17
UCUGGAUCUAUUAAGCUGC against LRRFIP2 | -2.34
UUGUAGUACAUUAACCUUG against ANKRD26 | 0.963
AGAAUUCUGAGGGCGGAGC against UCN2 | -0.561
UACCUUAACCAUCCGAUGC against WDR6 | 0.132
UAAGUCGAACCUUAUCUCC against AIM2 | -0.16
UGUCCUACCACAGUCUUCA against LINC00703 | -0.2
UUCAUCACCAGCUCUUUCC against CLEC4F | -0.0692
UAGACUACCGGCUUCUUGC against CTRC | -0.112
ACUAGGAUCACGACUUUCC against SLC30A9 | -0.286
AUUGGAGGCACUGCACUCG against NTM | 0.224
UUUUCUUGCGUUUAUGUGG against C11orf57 | 0.448
CAAGUUUUUAUUAUCCUGC against EPHA10 | -0.0524

Sequence | seed-corrected z-score
AAGCUUUAUACUUUCCACC against OR7G3 | -0.496
AUGAAGCUCAGUCAGGUCG against TMCC2 | -2.16
UCAGGAUAAAGAUUGUCGC against KDM4A | 1.62
UUGGUUGCAAAGGAACUCC against NAB1 | -2.58
UUUGAAAUCAACAUAGAGG against LINC00574 | -0.00543
AAUCUAAUAGGAUUUGUUA against CTBP2 | -0.167
UGAAGUUCAGGUUCGUAAC against TBPL1 | -2.64
UCAGUUGUUACGCAAGGUG against PI16 | -0.652
UGACCGUUUCGGAUGAUGG against ATP2B4 | 0.168
UUAUCUGUGACAUAAGUUG against ALG13 | -2.26
UACGCGGGCAAACUUCUCC against LRRC14 | 0.0562
UCGUGAUUACGUUAAGUGC against CCNH | 0.304
UAAGCACACACAAUGGUAC against DLK2 | 0.0903
AAUUAUUCGACUGACAUAG against RFC4 | -2.19
AUAGGUACUGCACUGCAGG against GPS2 | -0.377
UACCAUAUUAUACACUUGC against STARD6 | -0.0986
UGGUUUUAGAGGAAUAGGG against SLC51A | -0.953
UCUAGGAAAAGGACUCGGC against IKZF2 | 0.168
UACUCGGUAAAUGUACUGG against ADH7 | 0.328
UGUCCAGAUAAGGAGACGC against PINLYP | -1.21
UAGGAAACCAAGCACAUCU against SH3BGRL | 1.88
UUUCUGUCCAGCAUAUGUA against SSU72 | -0.804
UAAAGUACAGCUCGGUUUG against OOSP2 | 0.436

Sequence | seed-corrected z-score
UACUGAUUGAGUGCCCUGC against FGGY | -5.78
UUUAGAGGGACUCUUGUUU against HMGA2 | -1.74
UGGUAGUACACCUUGCAGC against C1orf111 | -2.08
UAUAUGUCUUGAUUAUCCU against NMS | 0.309
UGAUAUAUAAGGCCCGGAC against RPL10A | -3.19
UUCAGCUAUAAAGUAAAGC against IL18 | -13
UGCUGUAUCCUCUAUAUCC against RFX5 | -0.0572
AACCUUUAACUUGUGCUCC against ELAC2 | 0.641
UAAGAUGAUCGUGAACUUG against RPL39L | 0.982
UAUAUGUCCGGGCGUGUUC against MAPK11 | 0.187
UCUCUUUAAAGACUCCUCC against LPO | 0.133
UAACACUUUCAUUCCUGUC against FAM86B1 | -1.15
UACUGAAUCACUCCCUUGA against GALK1 | -0.0112
UAAUCCGUAAAUUCGAUAC against RNF139 | 0.709
UCUUGCUCCAAACCUGCUC against KLHL34 | -0.143
ACUGUUAUUCUUACGCUGG against CUL3 | -0.643
UGUUGUUUACGUUCGAUUG against ADD3 | -0.745
UUUCACUCAACCAUCAUUG against HOPX | -0.598
